# Measured values from PubChem BioAssay AID504456 (NMMLSC, 2011).
# The other results are listed elsewhere or left out. Active and inactive are the calls of the source.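 The calls were made as follows: active = growth rating at most 1 for wild type yeast while the TORC1 bypass strain still grows fully, rated 3; inactive = the rest.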
# Assay: rapamycin-like growth block in BY4741 yeast – BY4741 wild type, TORC1 bypass strain, mechanism study for yeast TOR pathway GFP screen (AID 504456)
# Conditions: S. cerevisiae BY4741 spot growth rating, 48-72 h, at 30 µM
# [1] = TORC1 bypass strain growth rating
SMILES,growth rating (0-3) [1],growth rating (0-3) (stronger effect = lower value)
Cc1ccc(-c2nn(C(C)(C)C)c3ncnc(N)c23)cc1,3,3 (inactive)
CN(C)CCCNc1nc(N)c([N+](=O)[O-])c(Nc2cccc(F)c2)n1,3,3 (inactive)
